Screening data from PubChem.
Y pestis TopoI = Yersinia pestis topoisomerase I inhibitors, primary screen, biochemical, cleavage product accumulation, plate reader, single point. Y. pestis Topo-I cleavage product accumulation. DNA topoisomerase I (Yersinia pestis CO92). activity, % at 10 µM. AID 504884, 2011. actives 0.064% (n = 360,000); in the data active = activity above about 50%, passing the limit was not always enough; inconclusive = no clear call, values can overlap the other calls
TcdB inh = TcdB glycohydrolase inhibitors, primary screen, biochemical, single point, plate reader | actives 0.24% (n = 350,000) | AID 652162, 2013 | TcdB glycohydrolase enzymatic assay | Toxin B (Clostridioides difficile), P18177 | inhibition, % at 9.99 µM; in the data active = inhibition above about 10%
BioA inh-1 = M. tuberculosis BioA enzyme inhibitors, primary screen, biochemical, plate reader, single point, HTS | purified M. tuberculosis BioA enzyme | inhibition, % at 9.99 µM | actives 0.096% (n = 360,000); in the data active = inhibition above about 40%; inconclusive = no clear call, values can overlap the other calls
BioA inh-2 = Mtb BioA enzyme inhibitors, dose response, biochemical, plate reader, cherry-pick samples, set 03. max activity, %. 310 tested, under 10 active. shares compounds with BioA inh-1. AID 651679, 2012. purified BioA enzyme;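 also: top concentration of the dilution series was 10 µM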
Target sequence (P9WQ81 whole entry, looked up): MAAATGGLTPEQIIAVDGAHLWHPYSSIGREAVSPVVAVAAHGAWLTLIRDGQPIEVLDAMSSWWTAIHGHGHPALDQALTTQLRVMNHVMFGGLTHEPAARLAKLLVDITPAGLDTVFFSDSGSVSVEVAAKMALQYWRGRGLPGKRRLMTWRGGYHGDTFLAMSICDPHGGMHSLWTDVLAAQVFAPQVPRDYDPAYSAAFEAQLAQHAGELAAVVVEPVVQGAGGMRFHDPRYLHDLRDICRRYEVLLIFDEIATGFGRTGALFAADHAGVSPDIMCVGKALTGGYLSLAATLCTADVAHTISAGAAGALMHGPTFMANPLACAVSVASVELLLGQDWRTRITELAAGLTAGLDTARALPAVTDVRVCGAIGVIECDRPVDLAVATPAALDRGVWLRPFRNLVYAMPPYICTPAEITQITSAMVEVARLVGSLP
HepG2 cytotox = cytotoxicity in HepG2 cells, dose response, cytotoxicity control, cell-based, plate reader, cherry-pick, two tests | 310 tested, under 10 active | AID 651898, 2012 | shares compounds with BioA inh-1 | max activity, %
3T3 cytotox 5 = cytotoxicity in NIH3T3 fibroblasts, dose response, cytotoxicity control, cell-based, plate reader, cherry-pick, two tests | shares compounds with BioA inh-1 | activity change, negative = cytotoxicity, % at 26 µM | AID 651900, 2012 | 310 tested, under 10 active
Large screens that a line does not name were inactive (follow-up assays come after a bar, where shown). The list is not random: actives were taken first. Their share in the collection is about 0.32%. Unless noted, no rule for the calls is given here.

CN1c2ccc(C3=CCCCC3)cc2[C@H]2[C@H](CCN2C(=O)C2CCCCC2)[C@H]1CO	none (no result: Y pestis TopoI, BioA inh-1)
C[C@@H]1CN([C@@H](C)CO)C(=O)c2cc(NS(C)(=O)=O)ccc2O[C@@H](C)CCCCO[C@H]1CN(C)C(=O)c1ccccc1	none (no result: Y pestis TopoI)
Fc1ccc(-c2ccc3c(c2)C2CC3CCN2)cc1 (stereo not drawn)	BioA inh-1 66.3 | BioA inh-2 inactive | HepG2 cytotox inactive | 3T3 cytotox 5 inactive
C[C@@H]1CCCCO[C@@H](CN(C)S(C)(=O)=O)[C@H](C)CN([C@@H](C)CO)C(=O)c2cc(NC(=O)CCC(F)(F)F)ccc2O1	none (no result: Y pestis TopoI)
O=C(c1ccc(Br)s1)N1CCN(Cc2ccc3c(c2)OCO3)CC1	BioA inh-1 59.0 (no result: TcdB inh) | BioA inh-2 inactive | HepG2 cytotox inactive | 3T3 cytotox 5 inactive
Cc1noc(C)c1NC(=O)N(C)C[C@@H]1Oc2ccc(NC(=O)Nc3ccc4c(c3)OCO4)cc2C(=O)N([C@@H](C)CO)C[C@H]1C	none (no result: Y pestis TopoI)
CC(C)(C)NC(=O)c1cccc(NC(=O)c2ccc3c(c2)C(=O)N(C(C)(C)C)C3=O)c1	none
O=C(NC(=S)Nc1cccc(O)c1)c1cncc(Br)c1	none (no result: BioA inh-1)
CCCCNC(=O)c1sc2ncnc(N3CCc4ccccc4C3)c2c1C	none (no result: BioA inh-1)
C/C=C/c1ccc2c(c1)O[C@@H](CN(C)C(=O)Cc1cccnc1)[C@H](C)CN([C@H](C)CO)S2(=O)=O	BioA inh-1 55.9 (no result: Y pestis TopoI) | BioA inh-2 inactive | HepG2 cytotox inactive | 3T3 cytotox 5 inactive
CCOC(=O)CNC(=O)c1sc2ncnc(N3CCc4ccccc4C3)c2c1C	BioA inh-1 63 | BioA inh-2 inactive | HepG2 cytotox inactive | 3T3 cytotox 5 inactive
C[C@H]1CN([C@@H](C)CO)C(=O)Cc2cc(NC(=O)Cn3cnnn3)ccc2O[C@@H]1CN(C)Cc1ccc(Cl)c(Cl)c1	none (no result: Y pestis TopoI)
CC1=CC2=NC(=O)/C(=C\c3cc(C)n(-c4ccccc4)c3C)C(=N)N2O1	none
C[C@@H]1CN([C@H](C)CO)C(=O)Cc2cc(NC(=O)Nc3ccc(C(F)(F)F)cc3)ccc2O[C@H]1CN(C)S(C)(=O)=O	none (no result: Y pestis TopoI)
COc1cccc(NC(=O)N2C[C@H](O)COC[C@@H]3O[C@@H](CC(=O)N(C)C)CC[C@H]32)c1	BioA inh-1 99 (no result: Y pestis TopoI) | BioA inh-2 inactive | HepG2 cytotox inactive | 3T3 cytotox 5 inactive
COCC(=O)N1[C@H](CO)[C@@H]2c3ccccc3N(C(=O)NC(C)C)C[C@@H]21	none (no result: Y pestis TopoI, BioA inh-1)
CO[C@H]1CN(C)C(=O)c2ccc(NC(C)=O)cc2OC[C@@H](C)N(C(=O)C2CCCCC2)C[C@H]1C	BioA inh-1 53.4 (no result: Y pestis TopoI) | BioA inh-2 inactive | HepG2 cytotox inactive | 3T3 cytotox 5 inactive
N#Cc1ccc(-c2ccc3c(c2)[C@@H]2[C@@H](CCN2C(=O)c2ccc(F)cc2)[C@@H](CO)N3)cc1	BioA inh-1 40.4 (no result: Y pestis TopoI, TcdB inh) | BioA inh-2 inactive | HepG2 cytotox inactive | 3T3 cytotox 5 inactive
O=C(CC1CC1)N1CC2(C1)[C@@H](c1ccccc1)[C@@H](CO)N2Cc1cccc(F)c1	none (no result: Y pestis TopoI, BioA inh-1)
CCCc1c(OCCCOc2ccc(OCC(=O)O)cc2)ccc(C(C)=O)c1O	BioA inh-1 79.2 | BioA inh-2 inactive | HepG2 cytotox inactive | 3T3 cytotox 5 inactive
COCCNC(=O)C[C@@H]1CC[C@H]2[C@H](COc3ccc(NC(=O)Nc4cccc(F)c4)cc3C(=O)N2C)O1	none (no result: Y pestis TopoI, TcdB inh)
CCCN(CCC)CC(O)CN(c1ccccc1)S(=O)(=O)c1ccc(C)cc1 (stereo not drawn)	none (no result: TcdB inh)
COc1cc(/C=C/C(=O)Nc2cccnc2)cc(OC)c1OC	BioA inh-1 50 | BioA inh-2 inactive | HepG2 cytotox inactive | 3T3 cytotox 5 inactive
COCCNC(=O)C[C@@H]1CC[C@@H]2[C@H](COc3ccc(NC(=O)Nc4cccc(F)c4)cc3C(=O)N2C)O1	BioA inh-1 45 (no result: Y pestis TopoI) | BioA inh-2 inconclusive | HepG2 cytotox inactive | 3T3 cytotox 5 inactive
COc1ccc(C(=O)Nc2cccc(NC(=O)c3cccs3)c2)cc1	BioA inh-1 59 | BioA inh-2 inactive | HepG2 cytotox inactive | 3T3 cytotox 5 inactive
C[C@H]1CCCCO[C@H](CN(C)S(=O)(=O)c2cn(C)cn2)[C@@H](C)CN([C@@H](C)CO)C(=O)c2cc(NC(=O)c3ccccc3)ccc2O1	none (no result: Y pestis TopoI)
CCc1nn(CC(=O)N2CCN(Cc3ccc4c(c3)OCO4)CC2)c(=O)c2cc3occc3n12	BioA inh-1 57 (no result: TcdB inh) | BioA inh-2 inactive | HepG2 cytotox inactive | 3T3 cytotox 5 inactive
Cc1ccc(CSc2nc3c(c(SCC(=O)O)n2)CCCC3)cc1	none (no result: TcdB inh)
CCOC(=O)C1CCN(C(=O)Nc2ccc3snnc3c2)CC1	BioA inh-1 72.3 | BioA inh-2 inactive | HepG2 cytotox inactive | 3T3 cytotox 5 inactive
COc1c(Cl)cc(C(=O)Nc2cccnc2)cc1Cl	none
CCCN(C)C[C@H]1OCCCC[C@@H](C)Oc2ccc(NS(=O)(=O)c3cccs3)cc2C(=O)N([C@@H](C)CO)C[C@@H]1C	none (no result: Y pestis TopoI)
Cc1cccc(-c2ccc3c(c2)C2CC3CCN2)c1 (stereo not drawn)	BioA inh-1 55.6 | BioA inh-2 inactive | HepG2 cytotox inactive | 3T3 cytotox 5 inactive
CC(C)(C)OC(=O)CC[C@@]12N=C(c3ccc(OCCCO)cc3)O[C@@H]1c1ccccc1CN(C(=O)c1ccccc1)C2=O	none (no result: Y pestis TopoI)
Cc1cccc(C2c3[nH]c4ccccc4c3CCN2C(=O)Cc2nc(-c3ccccc3)n[nH]2)n1 (stereo not drawn)	none
CCCC#Cc1ccc([C@H]2[C@H](CO)N3CCCCN(Cc4cccnc4)C[C@@H]23)cc1	none (no result: Y pestis TopoI, TcdB inh)
C[C@H]1CN([C@@H](C)CO)C(=O)c2c(c3ccccc3n2C)-c2ccccc2CO[C@H]1CN(C)S(C)(=O)=O	none (no result: Y pestis TopoI)
COc1ccc(NC(=O)/C(C#N)=C\c2ccc(N3CCOCC3)o2)cc1	none (no result: BioA inh-1)
C[C@H]1CN([C@@H](C)CO)S(=O)(=O)c2ccc(C3=CCCCC3)cc2O[C@@H]1CN(C)Cc1ccncc1	none (no result: Y pestis TopoI)
COCCNC(=O)C[C@H]1CC[C@@H]2[C@@H](COc3ccc(NC(=O)Nc4cccc(F)c4)cc3C(=O)N2C)O1	BioA inh-1 55 (no result: Y pestis TopoI) | BioA inh-2 inactive | HepG2 cytotox inactive | 3T3 cytotox 5 inactive
C[C@H](CO)N1C[C@H](C)[C@@H](CN(C)Cc2ccc3c(c2)OCO3)Oc2ccc(NC(=O)Cn3cnnn3)cc2CC1=O	BioA inh-1 48 (no result: Y pestis TopoI) | BioA inh-2 inactive | HepG2 cytotox inactive | 3T3 cytotox 5 inactive
CCOC(=O)/C=c1\s/c(=C\c2c(OC)ccc3ccccc23)c(=O)n1CC(=O)NCC1CCCO1 (stereo not drawn)	none
C[C@H]1CN([C@@H](C)CO)C(=O)c2cc(C#CCc3ccccc3)cnc2O[C@@H]1CN(C)C(=O)C1CCOCC1	none (no result: Y pestis TopoI)
Cc1nc2sc(C(c3ccc(Cl)cc3)N3CCN(c4ccccc4F)CC3)c(O)n2n1 (stereo not drawn)	BioA inh-1 43 (no result: TcdB inh) | BioA inh-2 inactive | HepG2 cytotox inactive | 3T3 cytotox 5 inactive
C[C@@H]1CN([C@H](C)CO)C(=O)c2cc(C#CCc3ccccc3)cnc2O[C@@H]1CN(C)C(=O)C1CC1	none (no result: Y pestis TopoI)
C[C@@H]1CCCCO[C@@H](CN(C)Cc2ccccc2)[C@H](C)CN([C@H](C)CO)C(=O)c2cc(NC(=O)c3ccncc3)ccc2O1	none (no result: Y pestis TopoI)
